Consider 9 targets from the supplement of paper PMC10849652.

Of roughly 8,800 targets only a part is listed; those with a hit were picked by preference. About 0.5% of all pairs of compound and target were hits. Unmarked numbers belong to inactive results.

Assay in all cases: log2 fold change, soluble protein after heating vs DMSO (PISA); higher = thermal stabilisation; K562 lysate, 10 uM; active = over 0.2 and 3.5 SD of the protein, either way, in both replicates (recomputed)
Compound in experiment [1]: NCC(=O)Nc1ccc(-n2nc(C(F)(F)F)cc2-c2ccc3c(ccc4ccccc43)c2)cc1
Put shortly:
(§1)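 Thermal stability, expressed as log-two fold change relative to solvent controls, is given from duplicates. Crude K562 extract in PBS pH 7.4 with 1 mM MgCl2, at 1 mg/mL protein, was treated with 10 μM compound for 30 min and heated in aliquots for 3 min across 48°C-58°C. After pooling, adjustment to 0.5% NP-40 at 4°C and centrifugation at 21,000xg for 90 min, supernatant protein was measured by TMTpro 16plex LC-MS/MS with channel sums equalised.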

Compound in another experiment: O=C(CCCCCCC(=O)Nc1ccccc1)NO [vorinostat]
The gist of the method: as §1

Compound in a further experiment: O=C(O)c1ccc2c(c1)nc(Nc1cccc(Cl)c1)c1ccncc12 [silmitasertib]
The gist of the method: as §1

Compound in experiment [2]: O=C1NC(=O)C(c2cnc3ccccn23)=C1c1cn2c3c(cc(F)cc13)CN(C(=O)N1CCCCC1)CC2
Put shortly: as §1

Compound in the next experiment: c1cn2cc(-c3ccc4cn[nH]c4c3)nc(Nc3ccc(N4CCOCC4)cc3)c2n1 [entospletinib]
The gist of the method: as §1

Chain of UniProt Q13015 (Q13015 whole entry, looked up): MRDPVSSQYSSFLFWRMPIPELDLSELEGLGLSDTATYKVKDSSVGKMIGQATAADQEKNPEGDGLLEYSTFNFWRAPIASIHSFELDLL
Chain of UniProt Q68D91 (Q68D91 whole entry, looked up): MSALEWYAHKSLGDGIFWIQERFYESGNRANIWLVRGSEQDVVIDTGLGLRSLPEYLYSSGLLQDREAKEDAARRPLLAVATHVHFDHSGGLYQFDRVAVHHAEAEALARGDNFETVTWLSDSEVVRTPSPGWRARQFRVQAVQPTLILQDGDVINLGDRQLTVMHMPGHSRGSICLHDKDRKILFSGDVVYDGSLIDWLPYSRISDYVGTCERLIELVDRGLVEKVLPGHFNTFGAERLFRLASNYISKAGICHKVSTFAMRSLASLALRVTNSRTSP
Chain of UniProt P40692 (P40692 whole entry, looked up): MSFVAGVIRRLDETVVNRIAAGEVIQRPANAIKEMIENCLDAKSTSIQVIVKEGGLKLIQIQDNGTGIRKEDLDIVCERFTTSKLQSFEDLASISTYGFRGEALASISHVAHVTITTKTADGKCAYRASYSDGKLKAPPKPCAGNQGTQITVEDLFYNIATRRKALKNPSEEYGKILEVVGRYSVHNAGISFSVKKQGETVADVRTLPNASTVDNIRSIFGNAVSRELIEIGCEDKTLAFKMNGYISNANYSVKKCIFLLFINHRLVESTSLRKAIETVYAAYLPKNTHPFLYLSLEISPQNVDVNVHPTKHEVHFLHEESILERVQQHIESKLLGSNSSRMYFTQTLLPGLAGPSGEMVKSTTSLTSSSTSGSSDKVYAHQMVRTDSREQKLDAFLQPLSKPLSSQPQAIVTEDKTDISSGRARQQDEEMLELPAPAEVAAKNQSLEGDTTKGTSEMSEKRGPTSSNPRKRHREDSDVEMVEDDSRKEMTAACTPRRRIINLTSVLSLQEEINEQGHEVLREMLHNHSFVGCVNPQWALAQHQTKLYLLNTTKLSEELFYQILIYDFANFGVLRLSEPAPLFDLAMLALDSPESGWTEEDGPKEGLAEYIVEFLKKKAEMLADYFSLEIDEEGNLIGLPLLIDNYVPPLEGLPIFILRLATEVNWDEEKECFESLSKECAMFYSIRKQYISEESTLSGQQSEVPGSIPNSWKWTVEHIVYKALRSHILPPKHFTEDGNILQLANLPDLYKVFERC
Chain of UniProt P49137 (P49137 whole entry, looked up): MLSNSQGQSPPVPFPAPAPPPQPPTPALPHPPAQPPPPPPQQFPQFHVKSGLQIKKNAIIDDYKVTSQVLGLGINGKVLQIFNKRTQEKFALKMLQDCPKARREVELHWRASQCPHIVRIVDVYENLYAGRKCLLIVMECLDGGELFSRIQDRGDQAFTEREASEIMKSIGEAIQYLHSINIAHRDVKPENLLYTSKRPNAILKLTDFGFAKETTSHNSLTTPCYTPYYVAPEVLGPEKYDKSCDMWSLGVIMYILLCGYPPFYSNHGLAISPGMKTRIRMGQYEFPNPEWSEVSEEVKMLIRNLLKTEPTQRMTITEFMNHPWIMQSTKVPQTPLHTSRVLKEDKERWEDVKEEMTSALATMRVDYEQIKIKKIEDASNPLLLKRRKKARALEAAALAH
Chain of UniProt Q14739 (Q14739 whole entry, looked up): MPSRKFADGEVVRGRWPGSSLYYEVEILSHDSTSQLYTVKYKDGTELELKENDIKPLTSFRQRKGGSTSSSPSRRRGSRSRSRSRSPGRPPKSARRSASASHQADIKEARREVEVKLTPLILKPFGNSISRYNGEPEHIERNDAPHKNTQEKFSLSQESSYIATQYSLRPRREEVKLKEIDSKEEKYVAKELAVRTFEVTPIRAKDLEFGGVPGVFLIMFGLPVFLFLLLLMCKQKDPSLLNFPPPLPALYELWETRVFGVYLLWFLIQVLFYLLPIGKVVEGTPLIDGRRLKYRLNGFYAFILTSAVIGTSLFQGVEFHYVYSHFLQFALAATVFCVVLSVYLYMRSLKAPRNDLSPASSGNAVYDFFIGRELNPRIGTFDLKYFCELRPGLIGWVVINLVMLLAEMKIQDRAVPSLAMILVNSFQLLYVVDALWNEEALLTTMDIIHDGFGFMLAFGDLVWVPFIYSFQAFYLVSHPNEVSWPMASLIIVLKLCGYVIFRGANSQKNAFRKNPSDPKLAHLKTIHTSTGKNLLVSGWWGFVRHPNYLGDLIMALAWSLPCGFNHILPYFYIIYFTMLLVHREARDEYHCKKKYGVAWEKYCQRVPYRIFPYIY
Chain of UniProt Q71F56 (Q71F56 whole entry, looked up): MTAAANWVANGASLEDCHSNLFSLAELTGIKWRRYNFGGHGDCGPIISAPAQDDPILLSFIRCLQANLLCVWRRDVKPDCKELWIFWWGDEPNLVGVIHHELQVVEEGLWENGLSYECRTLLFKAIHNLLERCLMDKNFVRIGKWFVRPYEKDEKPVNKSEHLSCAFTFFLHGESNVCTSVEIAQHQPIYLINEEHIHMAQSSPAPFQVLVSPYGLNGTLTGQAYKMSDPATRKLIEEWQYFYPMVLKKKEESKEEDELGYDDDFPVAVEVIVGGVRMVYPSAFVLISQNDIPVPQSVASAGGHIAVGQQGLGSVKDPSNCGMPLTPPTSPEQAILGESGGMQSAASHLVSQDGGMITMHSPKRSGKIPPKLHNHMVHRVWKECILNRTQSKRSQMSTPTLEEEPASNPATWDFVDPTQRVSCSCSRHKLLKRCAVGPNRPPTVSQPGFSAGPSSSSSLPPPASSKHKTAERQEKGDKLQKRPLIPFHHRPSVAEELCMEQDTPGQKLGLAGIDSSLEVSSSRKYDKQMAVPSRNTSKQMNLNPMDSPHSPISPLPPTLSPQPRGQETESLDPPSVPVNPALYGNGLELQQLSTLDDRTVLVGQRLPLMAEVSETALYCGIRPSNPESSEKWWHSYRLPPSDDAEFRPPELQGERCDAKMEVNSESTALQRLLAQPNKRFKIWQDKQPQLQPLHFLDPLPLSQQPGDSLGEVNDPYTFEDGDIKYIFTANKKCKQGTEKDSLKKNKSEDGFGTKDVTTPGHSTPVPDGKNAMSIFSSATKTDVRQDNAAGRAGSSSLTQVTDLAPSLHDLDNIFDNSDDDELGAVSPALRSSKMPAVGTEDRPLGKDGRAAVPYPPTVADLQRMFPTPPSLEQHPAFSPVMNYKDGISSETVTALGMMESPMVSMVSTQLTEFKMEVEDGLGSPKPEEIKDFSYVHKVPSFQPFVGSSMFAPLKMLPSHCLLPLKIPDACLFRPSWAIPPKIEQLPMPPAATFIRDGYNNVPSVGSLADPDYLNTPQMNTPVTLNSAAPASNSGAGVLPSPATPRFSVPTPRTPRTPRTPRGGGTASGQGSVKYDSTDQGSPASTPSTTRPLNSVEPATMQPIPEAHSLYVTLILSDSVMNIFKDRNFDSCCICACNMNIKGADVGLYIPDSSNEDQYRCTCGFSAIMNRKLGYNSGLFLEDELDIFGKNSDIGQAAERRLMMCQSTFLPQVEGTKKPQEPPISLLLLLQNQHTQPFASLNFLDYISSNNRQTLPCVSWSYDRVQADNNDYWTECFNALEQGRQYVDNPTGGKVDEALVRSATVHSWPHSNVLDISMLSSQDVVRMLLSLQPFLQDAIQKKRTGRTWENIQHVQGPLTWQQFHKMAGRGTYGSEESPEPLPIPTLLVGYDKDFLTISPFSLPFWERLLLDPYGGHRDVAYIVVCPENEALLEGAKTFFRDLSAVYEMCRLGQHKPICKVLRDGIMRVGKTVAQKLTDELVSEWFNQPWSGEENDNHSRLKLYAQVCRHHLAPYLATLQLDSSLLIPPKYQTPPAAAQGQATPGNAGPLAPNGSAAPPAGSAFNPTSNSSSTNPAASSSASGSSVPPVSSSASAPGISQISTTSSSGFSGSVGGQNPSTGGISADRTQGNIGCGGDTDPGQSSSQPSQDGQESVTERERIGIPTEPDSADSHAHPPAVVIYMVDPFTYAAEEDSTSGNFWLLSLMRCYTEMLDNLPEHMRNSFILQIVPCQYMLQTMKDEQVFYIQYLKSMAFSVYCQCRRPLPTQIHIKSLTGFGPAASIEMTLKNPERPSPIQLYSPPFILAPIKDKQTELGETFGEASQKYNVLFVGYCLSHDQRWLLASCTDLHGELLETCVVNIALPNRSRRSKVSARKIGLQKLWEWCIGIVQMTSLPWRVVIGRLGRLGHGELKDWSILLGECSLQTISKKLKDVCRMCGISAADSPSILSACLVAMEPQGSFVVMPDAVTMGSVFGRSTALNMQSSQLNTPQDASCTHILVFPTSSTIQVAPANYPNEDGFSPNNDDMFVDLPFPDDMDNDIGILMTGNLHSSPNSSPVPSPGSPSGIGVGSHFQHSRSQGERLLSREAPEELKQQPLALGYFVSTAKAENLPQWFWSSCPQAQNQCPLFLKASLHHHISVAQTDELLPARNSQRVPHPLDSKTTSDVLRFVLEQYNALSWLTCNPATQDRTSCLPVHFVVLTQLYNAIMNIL
Chain of UniProt Q9NSK0 (Q9NSK0 whole entry, looked up): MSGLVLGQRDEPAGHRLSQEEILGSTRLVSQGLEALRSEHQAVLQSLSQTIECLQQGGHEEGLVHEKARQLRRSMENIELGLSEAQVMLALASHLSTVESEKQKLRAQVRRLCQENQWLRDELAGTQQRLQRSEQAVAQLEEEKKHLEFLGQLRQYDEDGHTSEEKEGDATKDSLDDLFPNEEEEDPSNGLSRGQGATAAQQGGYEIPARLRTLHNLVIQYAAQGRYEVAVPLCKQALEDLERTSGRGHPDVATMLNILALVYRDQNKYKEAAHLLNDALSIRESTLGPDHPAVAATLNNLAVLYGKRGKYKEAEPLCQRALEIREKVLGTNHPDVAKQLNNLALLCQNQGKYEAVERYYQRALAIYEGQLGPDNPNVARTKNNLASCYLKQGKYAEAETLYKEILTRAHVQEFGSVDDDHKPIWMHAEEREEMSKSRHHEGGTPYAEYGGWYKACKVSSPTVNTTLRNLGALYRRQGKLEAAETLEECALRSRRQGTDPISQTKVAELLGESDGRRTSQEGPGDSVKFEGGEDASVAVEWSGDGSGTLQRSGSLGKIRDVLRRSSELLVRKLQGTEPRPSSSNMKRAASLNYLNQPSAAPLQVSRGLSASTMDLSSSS

Turning to MLLT11 (UniProt Q13015), the log2 fold change is 0.08 in experiment [1]; 0.104 in the experiment with vorinostat; -0.203 with silmitasertib; -0.016 in experiment [2]; 0.034 in the experiment with entospletinib.

KLC4 isoform 3 (UniProt Q9NSK0): the log2 fold change in experiment [1] is 0.01; with vorinostat, -0.557 (active); in the experiment with silmitasertib, 0.009; in experiment [2], -0.041; in the experiment with entospletinib, -0.006.

As for MLH1 (UniProt P40692), the log2 fold change was 0.04 in experiment [1]; -0.312 (active) with vorinostat; 0.025 with silmitasertib; 0.005 in experiment [2]; 0.022 with entospletinib.

For the target KSR1 (UniProt Q8IVT5), the log2 fold change was 0.029 in experiment [1]; -0.49 (active) in the experiment with vorinostat; 0.081 with silmitasertib; 0.031 in experiment [2]; -0.025 in the experiment with entospletinib.

On to MICU2 (UniProt Q8IYU8), for which the log2 fold change was 0.012 in experiment [1]; -0.179 with vorinostat; 0.031 with silmitasertib; -0.009 in experiment [2]; -0.089 in the experiment with entospletinib.

Turning to MAPKAPK2 (UniProt P49137), the log2 fold change is -0.019 in experiment [1]; -0.36 (active) in the experiment with vorinostat; 0.072 with silmitasertib; -0.014 in experiment [2]; 0.04 with entospletinib.

Regarding MBLAC2 (UniProt Q68D91), the log2 fold change was -0.1 in experiment [1]; 0.084 with vorinostat; -0.015 in the experiment with silmitasertib; -0.074 in experiment [2]; -0.011 with entospletinib.

Regarding LBR (UniProt Q14739), the log2 fold change in experiment [1] was -0.121; in the experiment with vorinostat, 0.17; with silmitasertib, -0.001; in experiment [2], -0.076; in the experiment with entospletinib, -0.009.

Consider MED13L (UniProt Q71F56), for which the log2 fold change in experiment [1] was -0.057; in the experiment with vorinostat, -0.253 (active); with silmitasertib it was 0.017; in experiment [2], 0.017; in the experiment with entospletinib, -0.052.
